PubChem BioAssay (NCATS)
Results filed as inconclusive are left out. Active and inactive are the calls of the source. Calls follow the shape of the dose curve; as a rule, active = well fitted cell-killing curve with a large enough effect; inconclusive = small, poorly fitted or top-dose-only effect, or effect the other way; inactive = no such curve, though single readings can be large or run the other way.

Assay: Quantitative High-Throughput drug screen in 47 multiple myeloma cell lines against the NCATS MIPE library collection: OCIMY7_PLB cell viability assay (AID 1918987)
Details: OCI-MY7 myeloma viability, CellTiter-Glo ATP, 48 h; series mostly up to 45.8 µM; viability (% of DMSO): at the top concentration
Method in brief: (§1)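 ATP-based CellTiter-Glo luminescence after 48 h drug exposure (37 °C, 5% CO2) of 500 myeloma cells per well. DMSO-only wells set 100% viability, media-only wells 0%; MIPE 4.0 library added by pin tool.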
Also: nearly all actives have a fitted effect of over 65% in size.
Potency is read from the fitted curve at half-maximal effect.

| Structure (SMILES) | Potency | viability (% of DMSO) |
| --- | --- | --- |
| CNC(=O)c1ccc(C)c(-n2c(C)cc(OCc3ccc(F)cc3F)c(Br)c2=O)c1 | 8.33 µM (active) | – |
| Cc1cc([C@@H](C)Nc2ccccc2C(=O)O)c2nc(N3CCOCC3)cc(=O)n2c1 | 2.15 µM (active) | – |
| Cc1cc2c(C(C)C)c(O)c(O)c(C=O)c2c(O)c1-c1c(C)cc2c(C(C)C)c(O)c(O)c(C=O)c2c1O | 8.33 µM (active) | – |
| CN(C)c1ccc(C2Nc3ccc4ccccc4c3C3=C2C(=O)CC(C)(C)C3)cc1Br (stereo not given) | 0.935 µM (active) | – |
| Clc1ccc(Nc2nnc(Cc3ccncc3)c3ccccc23)cc1 | 3.32 µM (active) | – |
| O=C1CCCC2=C1C(c1[nH]ncc1Cl)N=C(Nc1nc3ccccc3o1)N2 (stereo not given) | 8.33 µM (active) | – |
| O=c1ncn2nc(Sc3ccc(F)cc3F)ccc2c1-c1c(Cl)cccc1Cl | 16.6 µM (active) | – |
| Cc1ccc(NC(=O)c2cccc(C(C)(C)C#N)c2)cc1Nc1ccc2ncn(C)c(=O)c2c1 | 0.935 µM (active) | – |
| Cc1c(CCOc2ccc(C(=O)O)cc2)c2cc(Cl)ccc2n1C(c1ccccc1)c1ccccc1 | – | 156% (inactive) |
| CCC(=O)N[C@H]1CC[C@H](C(=O)N(C)c2ccc(-c3nc4ccccc4o3)cc2)C1 | 8.33 µM (active) | – |

Assay: Quantitative High-Throughput drug screen in 47 multiple myeloma cell lines against the NCATS MIPE library collection: OCIMY5_PLB cell viability assay (AID 1918988)
Details: OCI-MY5 myeloma viability, ATP luminescence, 48 h; series mostly up to 45.8 µM; viability, % of control: at the top concentration
Method in brief: as §1

| Structure (SMILES) | Potency |
| --- | --- |
| Nc1ncnc2nc(-c3ccc(N4CCOCC4)nc3)cc(-c3cccc(Br)c3)c12 | 16.6 µM (active) |
| COc1ccccc1[C@H](c1cccc2ccccc12)[C@@](C)(C#N)C(=O)N1CCC(c2cccc(C(F)(F)F)c2)CC1 | 4.69 µM (active) |
| NC[C@H](O)c1ccc(O)c(O)c1 | 1.32 µM (active) |
| CCCc1nn(C)c2c(=O)[nH]c(-c3cc(S(=O)(=O)N4CCN(C)CC4)ccc3OCC)nc12 | 7.43 µM (active) |
| Cc1cc([C@@H](C)Nc2ccccc2C(=O)O)c2nc(N3CCOCC3)cc(=O)n2c1 | 38.2 µM (active) |
| Cc1cc2c(C(C)C)c(O)c(O)c(C=O)c2c(O)c1-c1c(C)cc2c(C(C)C)c(O)c(O)c(C=O)c2c1O | 14.8 µM (active) |
| CN(C)c1ccc(C2Nc3ccc4ccccc4c3C3=C2C(=O)CC(C)(C)C3)cc1Br (stereo not given) | 23.5 µM (active) |
| Clc1ccc(Nc2nnc(Cc3ccncc3)c3ccccc23)cc1 | 6.62 µM (active) |
| O=C1CCCC2=C1C(c1[nH]ncc1Cl)N=C(Nc1nc3ccccc3o1)N2 (stereo not given) | 23.5 µM (active) |
| Cc1ccc(N(CC2=NCCN2)c2cccc(O)c2)cc1 | 23.5 µM (active) |
| Cn1cc(-c2ccc3nnc(C(F)(F)c4ccc5ncccc5c4)n3n2)cn1 | 16.6 µM (active) |
| NCCCC(N)(C(=O)O)C(F)F (stereo not given) | 0.332 µM (active) |
| CCc1cncnc1N1CCN(Cc2nc3ccc(C(F)(F)F)cc3[nH]2)CC1 | 23.5 µM (active) |
| Cc1ccc(NC(=O)c2cccc(C(C)(C)C#N)c2)cc1Nc1ccc2ncn(C)c(=O)c2c1 | 16.6 µM (active) |
| CC(C)(C)OC(=O)CN(Cc1ccc(Cl)cc1)Cc1ccc([N+](=O)[O-])s1 | 18.7 µM (active) |
| COc1ccc(-c2ccc3c(N4CCOC[C@H]4C)nc(N4CCOC[C@H]4C)nc3n2)cc1CO | 0.332 µM (active) |
| Cc1cc(SCc2sc(-c3ccc(C(F)(F)F)cc3)nc2C)ccc1OCC(=O)O | 3.72 µM (active) |
| CCCCCCCc1ccc(CCc2cccc(O)c2C(=O)O)cc1 | 16.6 µM (active) |
| CC[C@@H](C)[C@H](NC(=O)[C@H](CC1CCCCC1)NC(=O)c1ccno1)C(=O)N1CCC2(CCc3ccccc32)CC1 | 8.33 µM (active) |
| O=C(Nc1ccc(F)c(C(F)(F)F)c1)Nc1nnc(-c2ccncc2)s1 | 2.35 µM (active) |
